Only some compounds are listed: those with a hit (about 4.6% of all), similar ones and a draw of the others.
Peg3 promoter: Peg3 promoter-driven luciferase inhibitors, primary screen, cell-based, HeLa, luciferase luminescence | HeLa PEG-Prom luciferase reporter, overnight | inhibition, % at 20 µM | actives 1.7% (n = 360,000);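 active = inhibition of at least 50% at 20 µM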
CF NFkB block: inhibitors of PAF-induced NF-kB signaling, primary screen, cell-based, GFP fluorescence, uHTS | KKLEB NF-kB-GFP reporter, GFP fluorescence overnight | inhibition, % at 5 µM | actives 0.86% (n = 360,000) | AID 588850, 2011;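 active = at least 50% inhibition at 5 µM, scaled per plate between neutral and stimulator controls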;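 note: PAF is a Pseudomonas aeruginosa culture filtrate used as stimulus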
ABHD5 PLIN5 PPI: ABHD5-PLIN5 interaction inhibitors, primary screen, cell lysate, split luciferase complementation, luminescence; Split G. princeps luciferase complementation, 4 h; inhibition, % at 4 µM; actives 0.78% (n = 360,000);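 active = inhibition above the mean inhibition across every tested compound plus 3 SD, cut at about 22% in these data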
Target sequence (Q00G26 whole entry, looked up): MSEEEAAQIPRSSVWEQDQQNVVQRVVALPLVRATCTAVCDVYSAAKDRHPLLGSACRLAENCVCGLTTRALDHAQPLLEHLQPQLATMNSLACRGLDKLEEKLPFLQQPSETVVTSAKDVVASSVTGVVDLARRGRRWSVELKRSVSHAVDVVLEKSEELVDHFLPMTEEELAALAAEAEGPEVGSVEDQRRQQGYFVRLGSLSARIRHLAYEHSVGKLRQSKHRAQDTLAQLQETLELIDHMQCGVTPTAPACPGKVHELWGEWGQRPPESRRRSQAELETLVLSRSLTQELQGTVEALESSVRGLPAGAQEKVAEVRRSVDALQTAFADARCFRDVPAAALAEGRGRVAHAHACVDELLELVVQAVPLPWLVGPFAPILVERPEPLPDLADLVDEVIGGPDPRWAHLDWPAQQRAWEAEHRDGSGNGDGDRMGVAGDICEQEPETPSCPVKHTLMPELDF
Target sequence (Q8WTS1 whole entry, looked up): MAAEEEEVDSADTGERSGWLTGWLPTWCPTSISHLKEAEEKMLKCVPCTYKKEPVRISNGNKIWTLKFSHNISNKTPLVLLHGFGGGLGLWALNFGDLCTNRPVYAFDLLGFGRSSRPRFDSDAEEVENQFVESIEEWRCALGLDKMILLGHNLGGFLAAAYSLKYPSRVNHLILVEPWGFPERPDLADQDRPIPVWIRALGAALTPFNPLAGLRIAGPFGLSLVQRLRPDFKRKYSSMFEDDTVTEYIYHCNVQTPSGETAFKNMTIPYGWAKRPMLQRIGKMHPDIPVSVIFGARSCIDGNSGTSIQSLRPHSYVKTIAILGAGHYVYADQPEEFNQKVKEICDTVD
KKLEB tox: cytotoxicity in KKLEB CF airway cells, primary screen, cytotoxicity control for CF NF-kB inhibitor project, cell-based, uHTS, fluorescence assay plates | KKLEB CF airway cells viability, ATPlite luminescence, overnight; stronger effect = lower value; cells stimulated with P. aeruginosa culture filtrate | activity change (cytotoxicity), % at 5 µM | actives 0.36% (n = 360,000);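 active = corrected activity change at or below -50% at 5 µM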
Mdm2 MdmX PPI: inhibitors of human Mdm2-MdmX association, primary screen, cell-based, luminescence, split luciferase, SaOS-2, uHTS; Protein Mdm4 (Homo sapiens) + E3 ubiquitin-protein ligase Mdm2 (Homo sapiens), …; SaOS-2 split-luciferase Mdm2/MdmX complementation; inhibition, % at 8 µM; actives 3% (n = 330,000); AID 485346, 2010;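 active = inhibition of at least 50% at 8 µM in the primary screen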
HIF-2a block: HIF-2a reporter inhibitors, primary screen, luminescence, 786-0 RCC cells; 786-0 RCC cells HIF-2a reporter, luciferase luminescence, overnight; inhibition, % at 18.8 µM; actives 0.72% (n = 360,000); AID 624352, 2012;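 active = inhibition of the luminescence signal of 40% or more relative to plate controls, in a single-dose primary screen at 18.75 µM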
Large screens that a line does not name were inactive.

Cc1ccc(Cn2cc(C=O)c3ccccc32)cc1	Peg3 promoter 63
Cc1[nH]n(-c2ccccc2)c(=O)c1C(c1ccc([N+](=O)[O-])cc1)c1c(C)[nH]n(-c2ccccc2)c1=O	CF NFkB block 55
c1ccc(C2(NC3=NCCO3)CCCCC2)cc1	none (no result: Mdm2 MdmX PPI)
O=C1NCN(c2ccccc2)C12CCN(C(c1nnnn1-c1ccc3c(c1)OCCO3)C1CC1)CC2 (configuration not stated)	none (no result: Mdm2 MdmX PPI)
NC(=O)c1ccc(N)nc1	CF NFkB block 78, KKLEB tox -91 (no result: Mdm2 MdmX PPI)
CC(=O)OC1C(O)C2=C3C4(C)C1C(C)(C)C(=O)CC4C3(O)C(OC(C)=O)C1(CC1C)C2=O (configuration not stated)	ABHD5 PLIN5 PPI 22 (no result: Peg3 promoter, CF NFkB block, KKLEB tox, Mdm2 MdmX PPI)
COc1cccc(C(c2nnnn2Cc2ccccc2)N2CCC(n3c(=O)[nH]c4ccccc43)CC2)c1OC (configuration not stated)	Peg3 promoter 73, CF NFkB block 87, KKLEB tox -75 (no result: Mdm2 MdmX PPI)
COc1ccc(-n2nnnc2C(c2ccnc3ccccc23)N2CCC(n3c(=O)[nH]c4ccccc43)CC2)cc1 (configuration not stated)	none (no result: Mdm2 MdmX PPI)
O=c1[nH]c2ccccc2n1C1CCN(Cc2ccc(-c3[nH]c4cc5ncnc5cc4nc3-c3ccccc3)cc2)CC1	none (no result: Peg3 promoter, CF NFkB block, KKLEB tox, Mdm2 MdmX PPI)
Cc1cccc(C)c1-n1nnnc1C(C1CC1)N1CCC2(CC1)C(=O)NCN2c1ccccc1 (configuration not stated)	none (no result: Mdm2 MdmX PPI)
O=C1C=C2c3ccccc3CC(C(=O)O)C2CC1 (configuration not stated)	none (no result: Mdm2 MdmX PPI)
CN1C(=O)C(=Cc2sc(=O)n(-c3ccccc3)c2N2CCCCC2)C(=O)N(C)C1=O	none (no result: Mdm2 MdmX PPI)
CC(C)C(NC(=O)C(C(C)C)N(C)C)C(=O)N(C)C(C(=O)N1CCCC1C(=O)N1CCCC1C(=O)NCc1ccccc1)C(C)C (configuration not stated)	CF NFkB block 64 (no result: Mdm2 MdmX PPI)
Cc1cc2c(C(C)C)c(O)c(O)c(C=O)c2c(O)c1-c1c(C)cc2c(C(C)C)c(O)c(O)c(C=O)c2c1O	Peg3 promoter 94, CF NFkB block 62, KKLEB tox -53, HIF-2a block 89 (no result: Mdm2 MdmX PPI)
CC12CCC(=O)C=C1CCC1C2CCC2(C)C(O)CCC12 (configuration not stated)	none
CCN(CC)C(=O)c1ccc2c(c1)C1C(Cl)C(Sc3ccccc3[N+](=O)[O-])CC1C(C(=O)O)N2 (configuration not stated)	ABHD5 PLIN5 PPI 23
CCC(=O)O[C@H]1CC[C@H]2[C@@H]3CCC4=CC(=O)CC[C@]4(C)[C@H]3CC[C@]12C	Peg3 promoter 53 (no result: Mdm2 MdmX PPI)
CN1CCN(c2nc3ccccn3c(=O)c2C=C2C(=O)N(C)C(=O)N(C)C2=O)CC1	ABHD5 PLIN5 PPI 23
O=Cc1cn(Cc2ccccc2[N+](=O)[O-])c2ccccc12	none
COc1cccc(C(c2nnnn2C2CCCC2)N2CCC3(CC2)C(=O)NCN3c2ccccc2)c1OC (configuration not stated)	none (no result: Mdm2 MdmX PPI)
ClCCN(CCCl)c1ccc(-n2cnc3c(Cl)ncnc32)cc1	Peg3 promoter 104 (no result: Mdm2 MdmX PPI)
O=C1NC(=S)NC(=O)C1=Cc1ccc(Br)s1	HIF-2a block 79
O=S(=O)(c1ccccc1)N1Cc2ccccc2-n2nncc2C1	none (no result: Mdm2 MdmX PPI)
CC1(C)CC[C@]2(C)CC[C@]3(C)C4C[C@@H]5OO[C@@]6(O5)C(CCCC6(C)C)[C@]4(C)CC[C@@]3(C)C2C1 (some centres not stated)	CF NFkB block 56
O=[N+]([O-])c1ccc(C(c2ccc([N+](=O)[O-])cc2)c2ccc([N+](=O)[O-])cc2)cc1	none (no result: Mdm2 MdmX PPI)
Cc1cc(Br)cn2c(CC(=O)N3CCCCC3)c(-c3ccc(F)cc3)nc12	none (no result: Peg3 promoter, CF NFkB block, KKLEB tox, Mdm2 MdmX PPI)
